Rab9 promoter act – activates the Rab9 promoter; AID 485297; 2.8% of 320,000 active; Potency, µM (highest dose often 9.22 µM), usual class: activators; Huh7 Rab9 promoter-luciferase reporter, luminescence, 24 h; further: nearly all actives have a fitted effect of over 60% in size
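Quantitative HTS format; Huh7 Rab9-luciferase reporter cells (1500/well) receive compound 2 h post-plating, incubate 24 h at 37 °C, then get luciferase reagent for 10 min before luminescence reading.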
KinaseGlo FLuc – blocks Kinase-Glo luciferase, a counter-screen artifact | 0.28% of 200,000 active | Q27757 | Potency, µM (top dose mostly 38.3 µM), usual class: inhibitors | Kinase-Glo luciferase, ATP luminescence, 8 min; further: nearly all actives have a fitted effect of over 60% in size
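Compounds were added to a substrate mix at pH 7.2 (50 mM imidazole, 10 uM ATP, within the enzyme's linear range), followed by Kinase-Glo detection reagent; luminescence was measured after 8 minutes at ambient temperature.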
FLuc counter – counter-screen for miR-21 project: firefly luciferase inhibitors or activators | 6.9% of 360,000 active | purified FLuc, Km substrates, luminescence inhibition | Potency, µM (series often up to 57.5 µM), hits mostly inhibitors | P08659; further: nearly all actives have a fitted effect of over 55% in size
Target sequence (P08659 whole entry, looked up): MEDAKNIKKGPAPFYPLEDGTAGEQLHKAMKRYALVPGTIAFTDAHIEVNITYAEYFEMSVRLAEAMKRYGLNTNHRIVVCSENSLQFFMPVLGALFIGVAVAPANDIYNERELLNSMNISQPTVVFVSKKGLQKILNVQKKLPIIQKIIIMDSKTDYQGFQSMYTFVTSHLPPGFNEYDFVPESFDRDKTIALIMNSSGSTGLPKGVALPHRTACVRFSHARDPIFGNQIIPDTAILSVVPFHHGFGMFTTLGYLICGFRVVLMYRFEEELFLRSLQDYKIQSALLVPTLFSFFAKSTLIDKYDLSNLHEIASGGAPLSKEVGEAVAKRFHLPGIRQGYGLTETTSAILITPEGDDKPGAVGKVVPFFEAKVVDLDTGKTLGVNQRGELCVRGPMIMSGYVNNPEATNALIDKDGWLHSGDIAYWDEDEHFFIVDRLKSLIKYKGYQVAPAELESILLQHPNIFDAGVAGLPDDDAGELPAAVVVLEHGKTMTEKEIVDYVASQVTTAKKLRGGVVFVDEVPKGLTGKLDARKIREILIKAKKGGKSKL
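Purified P. pyralis luciferase, 10 nM final, with Km-level 10 uM D-luciferin and 10 uM ATP in 50 mM Tris acetate pH 7.5, 10 mM Mg acetate, 0.01% Tween-20, 0.05% BSA; 6-point qHTS titration about 60 µM downward; luminescence read.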
NPC1 promoter act – activates the NPC1 promoter. Huh7 NPC1 promoter luciferase reporter, 24 h. AID 485313. 2.4% of 320,000 active. Potency, µM (doses to about 9.22 µM), hits mostly activators; further: nearly all actives have a fitted effect of over 60% in size
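Huh7 reporter cells (NPC1 promoter driving luciferase) are dosed with compound for 24 h at 37 °C, 5% CO2; luciferase detection reagent is then added and luminescence measured after 10 min at ambient temperature.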
ELG1 genotox – genotoxicity induction in ELG1-luciferase HEK293T cells; HEK293T ELG1-luciferase reporter, luminescence, 16 h; Potency, µM (doses to about 46 µM), most hits filed as activators; 1.3% of 330,000 active; further: nearly all actives have a fitted effect of over 60% in size
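ELG1-luciferase HEK293T cells, 2,000/well; compound pinned in; 16 hr, 37 °C, 5% CO2; ONE-Glo, 30 min RT; luminescence on CCD imager.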
SMN2 splice up – enhancers of SMN2 splice variant expression. HEK293 SMN2-luciferase splicing reporter, luminescence, 30-36 h. Potency, µM (top dose mostly 46.1 µM), actives largely listed as activators. 2.8% of 210,000 active. AID 1458; further: nearly all actives have a fitted effect of over 55% in size
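qHTS luciferase splicing reporter: luminescence rises when SMN2 exon 7 is included in transfected HEK293 cells. Compound exposure lasted 30-36 h at 37C, with 4.5 mM final sodium butyrate as control, followed by a ONE-Glo read.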
Hits are given with their value; – = inactive; ? = inconclusive; · = no result given; [ ] = another dose, or the depositor's remark. An excerpt weighted towards active compounds, which were near 7.5% of everything screened. The call rests on the fitted dose curve; in most records, active means well fitted curve in the direction sought with a large enough effect; inconclusive means small, poorly fitted or top-dose-only effect, or another doubt; inactive means no such curve, though single readings can be large; an effect the other way counts as inactive or inconclusive.

SMILES	Rab9 promoter act	KinaseGlo FLuc	FLuc counter	NPC1 promoter act	ELG1 genotox	SMN2 splice up
CCOC(=O)c1ccc(NC(=O)CC2C(=O)N(c3cccc(C)c3)C(=O)N2CCOC)cc1 (centres undefined)	·	·	–	·	·	–
C=C1CC(C(=O)N/N=C/c2ccccc2)C1	–	–	?	–	–	–
CC(=O)N1CCN(Cc2nc3cc(NC(=O)c4ccc(Cl)cc4)ccc3n2C)CC1	–	–	?	–	–	–
Cc1ccc(C(=O)N/N=C\c2ccc[nH]2)cn1	–	–	?	–	–	–
O=C(Cc1cccs1)N1CCN=C1SCc1ccc(Br)cc1	–	–	–	–	–	–
CCn1cc(C2=NC(C(C)C)CO2)c2ccccc21 (centres undefined)	–	–	–	–	?	–
COc1ccc(Cl)c2c1[nH]c1nc(SCc3cccnc3)nnc12	–	–	–	–	–	–
O=C(NNC(=O)c1cc(-c2ccccc2)nc2ccccc12)Nc1cccc(Cl)c1	–	–	?	–	–	–
CC(Sc1nc(-c2ccco2)nc2c1c(=O)n(C)c(=O)n2C)C(=O)O (centres undefined)	–	·	–	–	–	·
Cc1c(-c2ccccc2)nc2c(Cl)cccc2c1C(=O)OCC(=O)c1ccc(F)cc1	·	·	–	·	·	–
O=C(Cn1c(=O)oc2cc(S(=O)(=O)N3CCCCC3)ccc21)Nc1cccc(Cl)c1	·	·	–	·	·	–
COc1cccc(/C=C/C(=O)c2ccc(C)c([N+](=O)[O-])c2)c1	–	–	?	–	–	–
Cc1ccc(NC(=S)c2nc3ccccc3s2)cc1	2.8µM	–	0.95µM	1.3µM	–	?
CCOc1ccc(CCNC(=O)CCCc2cc(-c3ccc(OCC)cc3)on2)cc1	·	·	–	·	·	–
COc1cc(OC)cc(C(=O)N[C@H](C(=O)NC2CCCc3ccccc32)C(C)C)c1 (some centres undefined)	·	·	·	·	–	·
Cc1ccc(/C=C/C(=O)NC2CCCCCCC2)o1	?	–	24µM	–	?	?
O=C(/C=C/Nc1ccccc1C(F)(F)F)c1ccco1	0.71µM	–	1.2µM	2µM	2.9µM	10µM
Nc1ccc2nc(NC(=O)C3CCCCC3)sc2c1	4.5µM	–	6.7µM	?	21µM	14µM
O=C(NCCc1ccccc1)c1cnc2sccn2c1=O	3.5µM	–	17µM	?	?	13µM
O=C(NC1CCCCC1)c1cc(-c2ccccc2Cl)on1	2.82µM	·	?	?	20.6µM	·
CCOc1ccc(N2CC(C(=O)Nc3ccccc3C(=O)N3CCOCC3)CC2=O)cc1 (centres undefined)	–	·	–	–	–	·
CCC(C(=O)O)n1nnc(-c2ccc(OCc3ccccc3)c(OC)c2)n1 (centres undefined)	–	·	–	–	–	·
CC(=O)Nc1ccc(-c2csc(NCc3ccccc3)n2)cc1	?	–	19µM	–	?	–
CCc1cccc(NC(=O)Cn2c(=O)n(CC(=O)NCCc3ccccc3)c(=O)c3ccccc32)c1	·	·	–	·	·	–
O=C(/C=C/c1ccccc1Cl)NC1CCCCC1	3.5µM	·	11µM	2.8µM	?	·
Cc1ccc(O)c(C(=O)c2cc(C#N)c(=O)n(-c3nccs3)c2)c1	–	–	–	–	–	·
O=C(CN1C(=O)COc2ccccc2C1=O)c1ccc2c(c1)OCCO2	–	·	6.7µM	–	–	·
COCCN1Cc2cccc(C(=O)Nc3cccc(OC)c3)c2C1=O	–	–	–	–	–	–
O=C(OCC(=O)N1CCc2ccccc21)c1c2c(nc3ccccc13)CCCC2	–	·	6.7µM	–	–	·
CCC(C)NC(=O)CSc1nnc(-c2ccc(C)cc2)c(-c2ccc(C)cc2)n1 (centres undefined)	·	·	–	·	·	·
